Test systems include DU-145 prostate; K-562 leukemia; MDA-MB-231 breast; RXF 393 renal; SF-268 CNS; SF-295 CNS; SF-539 CNS; UACC-257 melanoma; M14 melanoma; MALME-3M melanoma.
Assay in all cases: NCI-60 one-dose screen, 48 h (100 = growth as untreated, 0 = no growth, -100 = all killed)
What all share (details): 10 µM unless noted

About 83,000 compounds went through this panel and 20% of them were active in at least one assay; those are over-represented in the sample as a whole.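 Results are percent growth after 48 hours of single-concentration exposure. 100 means growth as in untreated cells, lower positive values show inhibition; negative values down to -100 show cell death.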 Unmarked numbers belong to inactive results. The source made the active and inactive calls. The calls were made as follows: active = growth percent below 10; inactive = the rest.

In the case of `COc1cc2nc(Cl)nc(Nc3cccc(C4=Nc5c(N)nc(N)nc5NC(c5ccccc5)C4)c3)c2cc1OC` (configuration not stated), the growth is 85.9% with DU-145 prostate; 6.71% (active) in the test on K-562 leukemia; 90.4% in the test on MDA-MB-231 breast; 84.5% in the test on RXF 393 renal; 84.3% with SF-268 CNS; 75.8% in the test on SF-295 CNS. Further, the growth in the test with SF-539 CNS is 99.8%; in the test with UACC-257 melanoma, 108%; in the test on M14 melanoma it was 90.1%.

On to `O=C(CN1CCN(c2cc(=O)n(-c3ccccc3)c3ccccc23)CC1)Nc1ccc(F)cc1`, for which the growth in the test with DU-145 prostate was 68.5%; with K-562 leukemia, 37.3%; in the test on MDA-MB-231 breast, 63%; in the test with RXF 393 renal, 71.9%; in the test with SF-268 CNS, 69.2%; in the test on SF-295 CNS, 71.8%. Moreover, the growth in the test on SF-539 CNS was 76.6%; in the test with UACC-257 melanoma, 49.7%; in the test on M14 melanoma it was 75.7%.

Regarding `CC1(C)NCCC[C@]2(C)[C@H]3C/C(=N\O)C4[C@@H]5C[C@@](C)(CO)CC[C@]5(C)CC[C@@]4(C)[C@]3(C)CC[C@@H]12` (some centres not stated), the growth with DU-145 prostate is 106%; in the test with K-562 leukemia it was 80.7%; in the test on MDA-MB-231 breast it was 93.7%; with RXF 393 renal it was 91.5%; in the test with SF-268 CNS it was 87.6%; with SF-295 CNS, 100%. Also, the growth was 97.8% in the test with SF-539 CNS, 102% with UACC-257 melanoma and 101% in the test with M14 melanoma.

For the compound `CC[C@]12C=CCN3CC[C@@]4(c5cc(NC(=O)COc6cc(O)c7c(=O)cc(-c8ccccc8)oc7c6)c(OC)cc5N(C)[C@H]4[C@@](O)(C(=O)OC)[C@@H]1OC(C)=O)[C@@H]32`, the growth with DU-145 prostate is -33.6% (active); in the test with K-562 leukemia it was -1.41% (active); in the test on MDA-MB-231 breast, -58.3% (active); in the test on RXF 393 renal, -92.1% (active); in the test on SF-268 CNS it was -60.6% (active); in the test on SF-295 CNS, -85.3% (active). Moreover, the growth in the test on SF-539 CNS is -77.1% (active); with UACC-257 melanoma, -76.1% (active); in the test with M14 melanoma, -75.4% (active).

As for `NC(N)=Nc1ccc(Nc2cccc(Nc3ccc(Cl)c(C(F)(F)F)c3)c2)cn1`, the growth with DU-145 prostate is 66.1%; in the test on K-562 leukemia it was -2.73% (active); in the test on MDA-MB-231 breast, 31%; with RXF 393 renal, 77.6%; in the test with SF-268 CNS, 33.1%; in the test on SF-295 CNS, 11.6%. Moreover, the values for the growth in the test on SF-539 CNS, in the test with UACC-257 melanoma and in the test with M14 melanoma were 80.7%, 42.9% and 47.3%, respectively.

As to `O=C(CCn1cc[n+](CC(=O)c2ccc(-c3ccccc3)cc2)c1)Nc1cccc2cccnc12`, the growth with DU-145 prostate is 90.9%; in the test on K-562 leukemia, 45.9%; with MDA-MB-231 breast, 65.1%; in the test on RXF 393 renal, 90.5%; in the test on SF-268 CNS, 72.2%; with SF-295 CNS it was 100%. The growth in the test on SF-539 CNS is 80.8%; in the test on UACC-257 melanoma, 40.9%; with M14 melanoma it was 82.3%.

As to `Cn1ccnc1C(=O)/C=C/c1ccc(NC(=O)c2c(F)c(F)c(F)c(F)c2F)cc1`, the growth is 106% in the test with DU-145 prostate; 80.7% in the test with K-562 leukemia; 104% in the test with MALME-3M melanoma; 108% with MDA-MB-231 breast; 96% in the test with SF-268 CNS; 106% in the test with SF-295 CNS. In addition, the growth in the test with SF-539 CNS is 108%; in the test on UACC-257 melanoma, 113%.

Regarding `CCO/C=N/C1=C(C#N)C(c2ccc(F)cc2)c2sc3c(C)cccc3c2O1` (configuration not stated), the growth with DU-145 prostate is 12.4%; in the test on K-562 leukemia, 10.4%; in the test on MDA-MB-231 breast it was 17.8%; with RXF 393 renal, 0.223% (active); in the test with SF-268 CNS, 38.3%; in the test on SF-295 CNS, -6.89% (active). For the same compound, the growth was -10.1% (active) in the test on SF-539 CNS, 69% in the test with UACC-257 melanoma and 3.68% (active) with M14 melanoma.

For `CS(=O)(=O)Nc1cc(-c2ccc3ncc(C#N)c(Nc4cccc(Cl)c4F)c3c2)cnc1Cl`, the growth with DU-145 prostate was 11.9%; with K-562 leukemia it was 21.8%; with MALME-3M melanoma, -32.5% (active); in the test on MDA-MB-231 breast it was -8.64% (active); in the test on SF-268 CNS it was -10.1% (active); with SF-295 CNS, -10.9% (active). Also, the growth with SF-539 CNS was -24.4% (active); in the test on UACC-257 melanoma it was 2.63% (active).

`C#CCOC(=O)[C@@H]1CCCN1CC#C`: the growth in the test with DU-145 prostate was 92%; in the test on K-562 leukemia, 76.8%; with MDA-MB-231 breast it was 84.6%; in the test on RXF 393 renal it was 81.7%; in the test on SF-268 CNS it was 76.9%; in the test on SF-295 CNS, 102%. In addition, the values for the growth in the test with SF-539 CNS, in the test on UACC-257 melanoma and with M14 melanoma were 90.2%, 97.3% and 98.4%, respectively.

Turning to `NS(=O)(=O)c1ccc(-n2cc(-c3cccc(NC(=O)c4ccc(N5CCOCC5)c(C(F)(F)F)c4)c3)nn2)cc1`, the growth is 41.1% with DU-145 prostate; 19.3% with K-562 leukemia; 43.8% in the test with MALME-3M melanoma; 52% with MDA-MB-231 breast; 68.9% in the test with SF-268 CNS; 32.6% in the test on SF-295 CNS. The growth with SF-539 CNS was 42.7%; in the test with UACC-257 melanoma, 82.5%; in the test on M14 melanoma it was 45.3%.

For the compound `CNC(=O)c1c(NC(=O)c2ccccc2C(F)(F)F)sc2c1CCC(=O)C2`, the growth in the test on DU-145 prostate is 99.9%; with K-562 leukemia, 12.9%; in the test with MALME-3M melanoma it was 54%; in the test on MDA-MB-231 breast, 26.5%; in the test with SF-268 CNS it was 33.2%; with SF-295 CNS, 82.2%. Also, the growth in the test on SF-539 CNS was 14.5%; with UACC-257 melanoma it was 72.4%.

`C#CCC#CCN1CCC[C@H]1C(=O)NCC(=O)OC`: the growth in the test on DU-145 prostate is 105%; in the test on K-562 leukemia, 98.1%; in the test on MDA-MB-231 breast, 106%; with RXF 393 renal, 105%; with SF-268 CNS it was 108%; in the test with SF-295 CNS, 107%. For the same compound, the figures for the growth with SF-539 CNS, in the test on UACC-257 melanoma and in the test on M14 melanoma were 105%, 93.7% and 107%, respectively.

With `CC(C)(C)c1ccc(C(=O)Nc2sc3c(c2C(N)=O)CC/C(=N\O)C3)cc1`, the growth was 42.2% in the test on DU-145 prostate; 7.83% (active) in the test on K-562 leukemia; 14.1% in the test on MDA-MB-231 breast; -14.3% (active) with RXF 393 renal; 32% in the test on SF-268 CNS; 16.8% with SF-295 CNS. In addition, the growth in the test on SF-539 CNS is 21.6%; in the test with UACC-257 melanoma it was 5.76% (active); in the test on M14 melanoma, 25%.

On to `NC(N)=Nc1ccc(Oc2cccc(Nc3ccc(Cl)c(C(F)(F)F)c3)c2)cn1`, for which the growth is -93.4% (active) in the test on DU-145 prostate; -43.5% (active) with K-562 leukemia; -58.1% (active) with MDA-MB-231 breast; -3.9% (active) in the test with RXF 393 renal; 17.7% with SF-268 CNS; -84.7% (active) in the test with SF-295 CNS. The growth is 15.9% in the test with SF-539 CNS, -26.1% (active) in the test with UACC-257 melanoma and -62.4% (active) in the test with M14 melanoma.

These data come from PubChem BioAssay (NCI).
